Results published in PubChem BioAssay (EPA / NIEHS).
The source made the active and inactive calls. How the source made its calls: active means hit-call score of the fitted dose curve at least 0.9, where 1 is the maximum; inactive means score below 0.9.

Columns and labels:
Conditions in all cases: mRNA level, 48 h; actives raise or lower the signal
BCL2L11 (gene 10018) = experiment: LTEA_HepaRG_BCL2L11: Life Technologies and Expression Analysis (LTEA) Assay for Bcl-2 (BCL2L11) gene using HepaRG (AID 2283473)
Procedure, shortened: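 Human hepatic HepaRG cultures are treated 48 h with test chemicals (maximum 100 uM, 0.5% DMSO vehicle). Expression of BCL2L11 is measured by qRT-PCR against ACTB, GAPDH and POLR2A, with activity in either direction scored relative to vehicle.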

[1] = read-out: Apoptosis regulator Bcl-2 (Homo sapiens) (UniProt P10415); experiment: LTEA_HepaRG_BCL2: Life Technologies and Expression Analysis (LTEA) Assay for Bcl-2 gene using HepaRG (AID 2283475)
Procedure, shortened: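 qRT-PCR of BCL2 transcript, normalized to three housekeeping genes (ACTB, GAPDH, POLR2A), after 48 h chemical exposure of HepaRG cells; concentrations top 100 uM with half-log dilutions, 0.5% DMSO vehicle, duplicates; changes up or down fitted relative to vehicle.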

[2] = read-out: Bcl-2 (BID) gene, BID (gene 637); experiment: LTEA_HepaRG_BID: Life Technologies and Expression Analysis (LTEA) Assay for Bcl-2 (BID) gene using HepaRG (AID 2283476)
Procedure, shortened: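 Duplicate 48 h treatments of HepaRG cells in serum-free induction medium spanned 100 uM downward in half-log steps, 0.5% DMSO. Transcript change quantified by qRT-PCR against three housekeeping genes, fitted up or down versus DMSO.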

Caspase-3 (Homo sapiens) = Caspase-3 (Homo sapiens) (UniProt P42574); experiment: LTEA_HepaRG_CASP3: Life Technologies and Expression Analysis (LTEA) Assay for cysteine-aspartic acid protease (CASP3) using HepaRG (AID 2283477)
Procedure, shortened: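 Transcript-level assay: CASP3 mRNA in human HepaRG after 48 h treatment, eight half-log concentrations from 100 uM in 0.5% DMSO, quantified by qRT-PCR.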

[3] = read-out: Cytochrome P450 (CYP24A1), CYP24A1 (gene 1591); experiment: LTEA_HepaRG_CYP24A1: Life Technologies and Expression Analysis (LTEA) Assay for Cytochrome P450 (CYP24A1) using HepaRG (AID 2283478)
Procedure, shortened: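 Gene expression of CYP24A1 by TaqMan qRT-PCR in HepaRG after 48 h treatment, highest concentration 100 uM; activity fitted in both directions relative to DMSO vehicle.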

[4] = read-out: Cytochrome P450 (CYP1A2), CYP1A2 (gene 1544); experiment: LTEA_HepaRG_CYP1A2: Life Technologies and Expression Analysis (LTEA) Assay for Cytochrome P450 (CYP1A2) using HepaRG (AID 2283479)
Procedure, shortened: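 In duplicate wells, HepaRG cultures maintained in 0.5% DMSO were treated 48 h across an 8-point, half-log series topping at 100 uM; phenobarbital (1 mM) served as induction control. Expression was read by qRT-PCR.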

[5] = read-out: cysteine-aspartic acid protease (CASP8), CASP8 (gene 841); experiment: LTEA_HepaRG_CASP8: Life Technologies and Expression Analysis (LTEA) Assay for cysteine-aspartic acid protease (CASP8) using HepaRG (AID 2283480)
Procedure, shortened: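 CASP8 transcript measured by TaqMan qRT-PCR with ACTB/GAPDH/POLR2A normalization, after 48 h chemical exposure of HepaRG cells in serum-free induction medium. Eight concentrations, top 100 uM, half-log steps, 0.5% DMSO vehicle; fits in both directions versus DMSO.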

[6] = read-out: Cytochrome P450 (CYP2B6), CYP2B6 (gene 1555); experiment: LTEA_HepaRG_CYP2B6: Life Technologies and Expression Analysis (LTEA) Assay for Cytochrome P450 (CYP2B6) using HepaRG (AID 2283481)
Procedure, shortened: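 Human HepaRG, 48 h dosing, 0.5% DMSO vehicle, top dose 100 uM. CYP2B6 transcript by qRT-PCR, housekeeping-normalized, bidirectional curve fit.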

[7] = read-out: Cytochrome P450 2C19 (Homo sapiens) (UniProt P33261); experiment: LTEA_HepaRG_CYP2C19: Life Technologies and Expression Analysis (LTEA) Assay for CYP2C19 using HepaRG (AID 2283482)
Procedure, shortened: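 Endpoint: CYP2C19 mRNA change, bidirectional fit vs 0.5% DMSO. Cells: HepaRG, 48 h exposure, eight-point series topping at 100 uM. Quantitation: qRT-PCR normalized to ACTB, GAPDH, POLR2A.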

CYP2C8 (gene 1558) = experiment: LTEA_HepaRG_CYP2C8: Life Technologies and Expression Analysis (LTEA) Assay for CYP2C8 using HepaRG (AID 2283483)
Procedure, shortened: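 CYP2C8 expression measured by TaqMan qRT-PCR and normalized to three housekeeping genes. HepaRG cultures were treated for 48 h with an eight-point half-log series topping at 100 uM, vehicle 0.5% DMSO, duplicates; fitted both directions against DMSO.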

CYP2E1 (gene 1571) = experiment: LTEA_HepaRG_CYP2E1: Life Technologies and Expression Analysis (LTEA) Assay for CYP2E1 using HepaRG (AID 2283485)
Procedure, shortened: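 CYP2E1 transcript measured by Fluidigm qRT-PCR against three housekeeping genes in human HepaRG cells treated 48 h (top 100 uM, half-log steps, 0.5% DMSO vehicle). Gain or loss fitted relative to DMSO baseline.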

CYP4A11 (gene 1579) = experiment: LTEA_HepaRG_CYP4A11: Life Technologies and Expression Analysis (LTEA) Assay for CYP4A11 using HepaRG (AID 2283486)
Procedure, shortened: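 Human hepatic HepaRG cultures receive duplicate 48 h exposures across a concentration-response series topping at 100 uM. Expression changes in CYP4A11 are measured by qRT-PCR relative to DMSO controls.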

[8] = read-out: Cytochrome P450 3A4 (Homo sapiens) (UniProt P08684); experiment: LTEA_HepaRG_CYP3A4: Life Technologies and Expression Analysis (LTEA) Assay for CYP3A4 using HepaRG (AID 2283487)
Procedure, shortened: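 HepaRG, 48 h exposure, 8-pt CRC from 100 uM (half-log), 0.5% DMSO, duplicates; serum-free induction medium. Readout: CYP3A4 mRNA, qRT-PCR, ACTB/GAPDH/POLR2A normalization. Bidirectional fit vs DMSO.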

[9] = read-out: DNA damage-inducible transcript 3 (DDIT3), DDIT3 (gene 1649); experiment: LTEA_HepaRG_DDIT3: Life Technologies and Expression Analysis (LTEA) Assay for DNA damage-inducible transcript 3 (DDIT3) using HepaRG (AID 2283488)
Procedure, shortened: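 DDIT3 transcript was quantified by qRT-PCR with ACTB/GAPDH/POLR2A normalization after 48 h chemical treatment of differentiated HepaRG cells in 0.5% DMSO. Dosing was eight-point, half-log, top 100 uM, duplicate wells. Curves fitted bidirectionally versus DMSO.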

[10] = read-out: Pro-epidermal growth factor (Homo sapiens) (UniProt P01133); experiment: LTEA_HepaRG_EGF: Life Technologies and Expression Analysis (LTEA) Assay for Epidermal growth factor (EGF) using HepaRG (AID 2283489)
Procedure, shortened: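 Concentration-response mRNA assay: HepaRG cells dosed 48 h (max 100 uM, 0.5% DMSO), EGF measured by qRT-PCR and normalized to ACTB/GAPDH/POLR2A.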

[11] = read-out: Early growth response protein 1 (EGR1) transcription factor, EGR1 (gene 1958); experiment: LTEA_HepaRG_EGR1: Life Technologies and Expression Analysis (LTEA) Assay for Early growth response protein 1 (EGR1) transcription factor using HepaRG (AID 2283490)
Procedure, shortened: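 EGR1 transcript levels quantified by qRT-PCR (Fluidigm arrays) against three housekeeping genes after 48 h chemical exposure of HepaRG cells. Eight-point half-log series topping at 100 uM, 0.5% DMSO vehicle, analyzed for gain or loss.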

[12] = read-out: Ezrin (EZR), EZR (gene 7430); experiment: LTEA_HepaRG_EZR: Life Technologies and Expression Analysis (LTEA) Assay for Ezrin (EZR) using HepaRG (AID 2283491)
Procedure, shortened: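 Read-out is EZR transcript level by qRT-PCR, normalized to three housekeeping genes and fitted bidirectionally against the DMSO control. Human HepaRG cells received test chemicals for 48 h at eight half-log concentrations up to 100 uM in 0.5% DMSO.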

[13] = read-out: Cytochrome P450 3A7 (Homo sapiens) (UniProt P24462); experiment: LTEA_HepaRG_CYP3A7: Life Technologies and Expression Analysis (LTEA) Assay for CYP3A7 using HepaRG (AID 2283492)
Procedure, shortened: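 qRT-PCR of CYP3A7 in HepaRG lysates after 48 h treatment; concentration-response (8 points, max 100 uM) analysed bidirectionally relative to 0.5% DMSO controls.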

CYP2C9 (gene 1559) = experiment: LTEA_HepaRG_CYP2C9: Life Technologies and Expression Analysis (LTEA) Assay for CYP2C9 using HepaRG (AID 2283484)
Procedure, shortened: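 CYP2C9 transcript level, quantified by TaqMan qRT-PCR against three housekeeping genes, was fitted bidirectionally relative to 0.5% DMSO. HepaRG cultures were treated 48 h, in duplicate, at eight half-log concentrations topping at 100 uM.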

Measured: AC50

Cytochrome P450 2C19 (Homo sapiens), sequence (P33261 whole entry, looked up): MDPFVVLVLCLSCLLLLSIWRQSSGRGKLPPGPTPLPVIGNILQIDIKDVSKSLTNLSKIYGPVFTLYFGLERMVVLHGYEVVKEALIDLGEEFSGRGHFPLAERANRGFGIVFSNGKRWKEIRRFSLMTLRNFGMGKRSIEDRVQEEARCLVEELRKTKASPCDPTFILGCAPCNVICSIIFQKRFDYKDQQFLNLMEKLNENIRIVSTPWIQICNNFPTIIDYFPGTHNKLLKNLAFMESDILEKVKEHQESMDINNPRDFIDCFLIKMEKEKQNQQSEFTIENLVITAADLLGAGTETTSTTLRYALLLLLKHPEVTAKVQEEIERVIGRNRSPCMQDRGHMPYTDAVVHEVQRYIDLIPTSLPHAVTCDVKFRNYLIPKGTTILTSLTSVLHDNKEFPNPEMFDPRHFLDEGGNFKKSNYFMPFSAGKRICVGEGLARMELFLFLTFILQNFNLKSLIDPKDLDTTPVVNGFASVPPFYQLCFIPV
Cytochrome P450 3A4 (Homo sapiens), sequence (P08684 whole entry, looked up): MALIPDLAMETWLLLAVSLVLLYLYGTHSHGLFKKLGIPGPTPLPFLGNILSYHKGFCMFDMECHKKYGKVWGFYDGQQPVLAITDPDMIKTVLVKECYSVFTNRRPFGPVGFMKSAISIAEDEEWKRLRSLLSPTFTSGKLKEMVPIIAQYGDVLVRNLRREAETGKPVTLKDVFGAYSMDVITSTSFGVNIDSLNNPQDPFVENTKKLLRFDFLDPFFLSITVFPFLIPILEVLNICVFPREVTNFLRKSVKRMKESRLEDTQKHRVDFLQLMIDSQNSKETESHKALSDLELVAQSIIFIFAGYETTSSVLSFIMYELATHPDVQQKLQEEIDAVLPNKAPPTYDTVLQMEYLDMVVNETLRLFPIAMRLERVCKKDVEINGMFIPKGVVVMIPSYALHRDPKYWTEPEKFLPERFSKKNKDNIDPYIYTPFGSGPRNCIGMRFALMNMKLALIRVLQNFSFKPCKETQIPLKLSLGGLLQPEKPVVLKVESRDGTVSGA
Cytochrome P450 3A7 (Homo sapiens), sequence (P24462 whole entry, looked up): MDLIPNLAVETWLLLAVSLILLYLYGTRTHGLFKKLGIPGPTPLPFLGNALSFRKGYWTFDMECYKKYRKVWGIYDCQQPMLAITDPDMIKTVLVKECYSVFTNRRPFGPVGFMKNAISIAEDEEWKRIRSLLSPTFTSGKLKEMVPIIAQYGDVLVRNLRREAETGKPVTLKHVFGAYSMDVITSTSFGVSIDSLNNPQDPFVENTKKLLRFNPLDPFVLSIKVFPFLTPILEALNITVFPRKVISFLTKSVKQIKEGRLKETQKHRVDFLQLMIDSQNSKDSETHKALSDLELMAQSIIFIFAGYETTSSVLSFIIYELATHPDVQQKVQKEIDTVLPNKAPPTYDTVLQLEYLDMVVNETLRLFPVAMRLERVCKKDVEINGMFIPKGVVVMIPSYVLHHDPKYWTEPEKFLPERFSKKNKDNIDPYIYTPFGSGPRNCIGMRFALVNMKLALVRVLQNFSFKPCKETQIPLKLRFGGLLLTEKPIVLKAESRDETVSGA
Caspase-3 (Homo sapiens), sequence (P42574 whole entry, looked up): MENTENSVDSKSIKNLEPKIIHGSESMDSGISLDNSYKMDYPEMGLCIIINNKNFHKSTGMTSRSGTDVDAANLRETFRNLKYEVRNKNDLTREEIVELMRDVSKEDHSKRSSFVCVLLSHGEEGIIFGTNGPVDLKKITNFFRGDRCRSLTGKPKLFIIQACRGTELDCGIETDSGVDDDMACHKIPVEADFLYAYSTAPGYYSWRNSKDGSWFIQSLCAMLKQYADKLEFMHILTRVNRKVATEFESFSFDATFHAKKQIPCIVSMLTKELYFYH
Apoptosis regulator Bcl-2 (Homo sapiens), sequence (P10415 whole entry, looked up): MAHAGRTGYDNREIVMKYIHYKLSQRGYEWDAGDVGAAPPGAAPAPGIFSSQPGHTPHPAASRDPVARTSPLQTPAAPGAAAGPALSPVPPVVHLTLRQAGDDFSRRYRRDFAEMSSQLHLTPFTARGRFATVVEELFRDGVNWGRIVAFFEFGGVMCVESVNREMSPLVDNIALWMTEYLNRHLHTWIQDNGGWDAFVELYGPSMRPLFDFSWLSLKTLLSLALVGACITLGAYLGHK

c1ccc2ncccc2c1
active: [6] 50 µM | CYP2C8 (gene 1558) 36.2 µM
not listed: CYP2C9 (gene 1559)
inactive: all other assays above

OC(CCl)CCl
not listed: [1] | [4]
inactive: all other assays above

CCOC(N)=O
not listed: [1]
inactive: all other assays above
